Experimental findings from ChEMBL document CHEMBL4513216, “Probing the Open Global Health Chemical Diversity Library for Multistage-Active Starting Points for Next-Generation Antimalarials” (ACS Infect Dis, 2020) are described below.

The campaign covered roughly 69,000 compounds. About 8,600 (12%) showed an effect of 50% or more. This is one part of a sample in which strong results are shown more often than they occur.

The subject of the assay is Plasmodium berghei. Put plainly: Screen against P. berghei liver stage (PbLuc), transformed with Luciferase, at 10uM. It counts as functional, HepG2. Particulars: tested at 10 uM.
Turning to `Cc1cnn(CC2CCCN2C(=O)c2cccnc2-n2cncn2)c1` (centres undefined), the INHIBITION is 31.9%.

For the molecule `CC(C)c1cc(N2CC[C@H](F)C2)n2nccc2n1`, the INHIBITION amounted to 65.7%. As for `Cc1cc2nc(C(C)C)cc(NC(C)c3nncn3C3CCCC3)n2n1` (centres undefined), the INHIBITION was 51.2%. As for `O=C1NCCN2CCN(C(=O)Nc3ccc(-c4ccccc4)cc3)CC12` (centres undefined), the figure is 18.6%; as for `Cc1cc(CN(C)CCC(O)c2ccccc2)nn1C` (centres undefined), -3.3%; as for `O=C1CNc2ncnc(Nc3cnn(Cc4ccccc4)c3)c2N1`, 34.6%. Next, `CC(=O)N(Cc1ncc(C(C)C)o1)C1CCN(Cc2cc(C)no2)C1` (centres undefined): 13.95%; `CC(C)c1cc(=O)[nH]c(-n2nc(C3CC3)cc2N)n1`: 97%; `O=C(Nc1cc(C(F)(F)F)c[nH]c1=O)C1CCCCN1` (centres undefined): -5.51%. For `CNS(=O)(=O)c1cc(C)c2[nH]c(=O)cc(C)c2c1`, the INHIBITION is 56%. As for `Cc1nc(CN2CCN(CC3CCOC3)Cc3cccnc32)cs1` (centres undefined), the figure is 41%; as for `CS(=O)(=O)Cc1nc(CN2CCCc3sccc3C2)cs1`, 36.2%. Consider `CCNC(=O)N1CCC(=Cc2ccccc2)CC1`, for which the INHIBITION is listed as 63.3%. As for `CC(Cn1cccn1)Nc1cnc2ccccc2n1` (centres undefined), the figure is 24.2%.

With `Cc1ccc(C)c(C(=O)Nc2ccc(OC3CCN(C)CC3)cc2)c1`, the INHIBITION is reported as 55.8%. As for `CCCC(=O)N1CCCC(C(=O)c2cnn(-c3ccc(F)cc3)c2N)C1` (centres undefined), the figure is 17.35%; as for `COCCN1CCC(NCc2cccnc2)C1` (centres undefined), -27.3%. As to `O=S(=O)(c1cccnc1)N1CCN(CC(O)c2cccs2)CC1` (centres undefined), the INHIBITION is on record as -7.28%. Regarding `COc1ccc(NC(=O)Cc2c(C)nn(C)c2C)cc1F`, the INHIBITION is on record as 47.3%. Next, `CC(C)(C)S(=O)(=O)CCNC1CSCCc2ccccc21` (centres undefined): -56.6%; `COC(=O)c1sccc1S(=O)(=O)N1CCC(Oc2ncccc2Cl)CC1`: 38.5%; `Cc1cc(N(C)C)nc(N2CCn3c(nnc3C3CC3)C2)n1`: 21.2%. Next, `Cc1ccccc1-n1cc(C2=CCN(CCN3CCOCC3)CC2)cn1`: 19.4%; `O=C(NCC1CCC(c2ccnc3ncnn23)CC1)c1ccccn1` (centres undefined): -24.4%.

Take `COCCN1CCCN(C(=O)NC(C)Cn2cccn2)CC1` (centres undefined): the INHIBITION was found to be 42.6%. Take `O=S(=O)(NCc1ccc(S(=O)(=O)N2CCCC2)s1)c1cc(Cl)ccc1Cl`: the INHIBITION amounted to 3.48%. As for `Cc1cc(NCCN)nc(-c2ccccc2O)n1`, the figure is 17.7%. Next, `CN(C)CC1CN(C(=O)NCc2ccccc2)Cc2nccn2C1` (centres undefined): 13.5%. Consider `CC(=O)N1CCOC(c2cncc(CCC(N)=O)n2)C1` (centres undefined), for which the INHIBITION came out at 10.9%.

`CCc1nnc(CNC(=O)CCC2CCCCN2C)s1` (centres undefined): the INHIBITION is on record as 6.72%.

Turning to `Cc1noc(C)c1CN(C)CC(=O)N1CCc2sccc2C1`, the INHIBITION is given as 14.4%. In the case of `COCCC(=O)NCC(O)c1c(F)cccc1F` (centres undefined), the INHIBITION is -2.92%.

Regarding `O=C1CCC(c2ccccc2)=NN1CN1CCCCCC1`, the INHIBITION is given as 25.3%. On to `COCCN1CCN(CC2CCCCO2)CC1` (centres undefined), for which the INHIBITION is on record as 51.7%.
